# PubChem BioAssay (Tox21)
# Inconclusive results are not listed. Activity calls are given as the source filed them. Calls follow the shape of the dose curve; as a rule, active = well fitted curve in the direction sought with a large enough effect in the repeat runs; inconclusive = weak or mixed curves; inactive = no such curve, though single readings can be large; an effect the other way counts as inactive or inconclusive.
# Assay: qHTS assay to identify small molecule antagonists of the retinoic acid receptor (RAR) signaling pathway (AID 1159552; also: nearly all actives have a fitted effect of over 50% in size)
# Settings: C3RL4 RARE luciferase reporter, retinol-stimulated, 6 h; series mostly up to 92.4 µM; activity, negative = inhibition: at the top concentration
# Summary of the method: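 RARE-luc C3RL4 cells; cpds + 1 uM (final) retinol, 6 hr, 37 C/5% CO2; luciferase reagent, 30 min RT, luminescence readout. Inhibitors of retinol-driven signal scored.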
# % is scaled to controls: 0 for no effect and ±100 for the full control effect.
row,Structure (SMILES),"activity, negative = inhibition"
1,Nc1ccccn1,59.5% (inactive)
2,C[C@H]1C[C@H]2[C@@H]3CCC4=CC(=O)C=C[C@]4(C)[C@H]3C(=O)C[C@]2(C)[C@@]1(O)C(=O)CO,-3.37% [at 42.5 µM] (inactive)
3,Cc1ccc(-c2ccccc2C#N)cc1,43.8% [at 42.5 µM] (inactive)
4,CCCCOC(=O)CCC(C)=O,-6.18% (inactive)
5,CCN[C@@H]1C[C@H](N)[C@@H](OC2OC(CN)=CCC2N)[C@H](O)[C@H]1O[C@H]1OC[C@](C)(O)[C@H](NC)[C@H]1O (stereo not given in full),11.8% [at 0.349 µM] (inactive)

# Assay: qHTS assay to identify small molecule agonists of the retinoic acid receptor (RAR) signaling pathway (AID 1159553)
# Settings: C3RL4 RARE luciferase reporter, agonist, 6 h; series mostly up to 73.3 µM; activation: at the top concentration
# Summary of the method: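 6 hr compound exposure (DMSO vehicle) of overnight-plated C3RL4 RARE-luc cells at 37 C; luminescence quantified after 30 min RT with luciferase reagent.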
row,Structure (SMILES),activation
1,Nc1ccccn1,2.26% (inactive)
2,Nc1ccn([C@@H]2O[C@H](CO)[C@@H](O)C2O)c(=O)n1 (stereo not given in full),-4.06% (inactive)
3,Cc1ncc(COP(=O)(O)O)c(C=O)c1O,1.14% (inactive)
4,CCN1C=CN(C)C1C (stereo not given),-1.09% [at 94.8 µM] (inactive)
5,CCCc1nn(C)c2c(=O)[nH]c(-c3cc(S(=O)(=O)N4CCN(C)CC4)ccc3OCC)nc12,-11.7% (inactive)
6,[Ca+2],-3.36% (inactive)
7,Nc1ccn([C@@H]2O[C@H](CO)[C@@H](O)C2(F)F)c(=O)n1,-10.9% (inactive)
8,COc1ccc2cc1Oc1cc3c(cc1OC)CC[N+](C)(C)[C@H]3Cc1ccc(cc1)Oc1c(OC)c(OC)cc3c1[C@@H](C2)[N+](C)(C)CC3,-1.37% (inactive)
9,CC[N+](C)(CC)CCOC(=O)C1c2ccccc2Oc2ccccc21,1.41% (inactive)
10,CCN[C@@H]1C[C@H](N)[C@@H](OC2OC(CN)=CCC2N)[C@H](O)[C@H]1O[C@H]1OC[C@](C)(O)[C@H](NC)[C@H]1O (stereo not given in full),1.16% [at 0.756 µM] (inactive)
